Results taken from PMC8384837, “Expanding the binding specificity for RNA recognition by a PUF domain”.
Changes are numbered by the printed parent chain.

What was measured:
Test in all cases: yeast three-hybrid, YBZ-1, SC-Leu-His + 0.5 mM 3-AT, 4 days
Conditions in all cases: tags: N-Gal4 AD-HA kept; label: inside an RPR1-promoter hybrid RNA with tandem MS2 sites; ssRNA
PUM1 PUF domain R3-GYV = PUM1 PUF domain R3-GYV (Homo sapiens, UniProt Q14671 828-1176, C935G;R936Y;Q939V)
Summary of the method: (§1)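 Pumilio-1 PUF domain libraries, randomized (NNK) at the three base-contacting residues of each repeat, were co-expressed with matching RNA elements from a centromeric plasmid in strain YBZ-1 (LexA–MS2 coat fusion, HIS3 reporter). Transformants were plated on SC-Leu (input) and SC-Leu-His + 0.5 mM 3-AT (selection) for four days, and repeat regions were PCR-amplified and Illumina-sequenced. The interaction score is the log2 change in variant frequency from input to selection, with pseudocount 1 where absent.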

PUM1 PUF domain R6-MFS = target: T1, PUM1 PUF domain R6-MFS (Homo sapiens, UniProt Q14671 828-1176, N1043M;Y1044F;Q1047S)
T1 sequence: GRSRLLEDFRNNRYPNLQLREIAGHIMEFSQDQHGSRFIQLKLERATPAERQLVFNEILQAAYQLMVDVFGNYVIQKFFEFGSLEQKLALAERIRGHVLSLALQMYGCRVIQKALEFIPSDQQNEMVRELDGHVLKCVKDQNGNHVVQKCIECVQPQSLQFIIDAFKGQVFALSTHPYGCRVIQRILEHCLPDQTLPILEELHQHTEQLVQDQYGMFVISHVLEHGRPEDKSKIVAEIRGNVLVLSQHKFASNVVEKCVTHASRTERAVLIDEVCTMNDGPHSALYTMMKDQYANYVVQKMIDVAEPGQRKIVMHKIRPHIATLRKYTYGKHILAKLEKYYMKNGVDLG
Summary of the method: as §1

PUM1 PUF domain R8-HYR = PUM1 PUF domain R8-HYR (Homo sapiens, UniProt Q14671 828-1176, N1122H;Q1126R)
Summary of the method: as §1

PUM1 PUF domain R8-KWV = PUM1 PUF domain R8-KWV (Homo sapiens, UniProt Q14671 828-1176, N1122K;Y1123W;Q1126V)
Summary of the method: as §1

PUM1 PUF domain R4-APN = PUM1 PUF domain R4-APN (Homo sapiens, UniProt Q14671 828-1176, N971A;H972P;Q975N)
Summary of the method: as §1

PUM1 PUF domain R3-ARI = PUM1 PUF domain R3-ARI (Homo sapiens, UniProt Q14671 828-1176, C935A;Q939I)
Summary of the method: as §1

PUM1 PUF domain R6-TWG = target: T2, PUM1 PUF domain R6-TWG (Homo sapiens, UniProt Q14671 828-1176, N1043T;Y1044W;Q1047G)
T2 sequence: T1 sequence with M216T, F217W, S220G
Summary of the method: as §1

PUM1 PUF domain R5-RPC = PUM1 PUF domain R5-RPC (Homo sapiens, UniProt Q14671 828-1176, C1007R;R1008P;Q1011C)
Summary of the method: as §1

PUM1 PUF domain R1-KMR = PUM1 PUF domain R1-KMR (Homo sapiens, UniProt Q14671 828-1176, S863K;R864M;Q867R)
Summary of the method: as §1

PUM1 PUF domain R1-QRR = PUM1 PUF domain R1-QRR (Homo sapiens, UniProt Q14671 828-1176, S863Q;Q867R)
Summary of the method: as §1

PUM1 PUF domain R1-RKV = PUM1 PUF domain R1-RKV (Homo sapiens, UniProt Q14671 828-1176, S863R;R864K;Q867V)
Summary of the method: as §1

PUM1 PUF domain R4-WFS = PUM1 PUF domain R4-WFS (Homo sapiens, UniProt Q14671 828-1176, N971W;H972F;Q975S)
Summary of the method: as §1

PUM1 PUF domain R4-GNH = PUM1 PUF domain R4-GNH (Homo sapiens, UniProt Q14671 828-1176, N971G;H972N;Q975H)
Summary of the method: as §1

PUM1 PUF domain R8-RWF = PUM1 PUF domain R8-RWF (Homo sapiens, UniProt Q14671 828-1176, N1122R;Y1123W;Q1126F)
Summary of the method: as §1

PUM1 PUF domain R7-RCK = PUM1 PUF domain R7-RCK (Homo sapiens, UniProt Q14671 828-1176, S1079R;N1080C;E1083K)
Summary of the method: as §1

PUM1 PUF domain R3-EWV = PUM1 PUF domain R3-EWV (Homo sapiens, UniProt Q14671 828-1176, C935E;R936W;Q939V)
Summary of the method: as §1

PUM1 PUF domain R3-YCG = PUM1 PUF domain R3-YCG (Homo sapiens, UniProt Q14671 828-1176, C935Y;R936C;Q939G)
Summary of the method: as §1

PUM1 PUF domain R1-QIR = PUM1 PUF domain R1-QIR (Homo sapiens, UniProt Q14671 828-1176, S863Q;R864I;Q867R)
Summary of the method: as §1

Sequence: GGCUAGAACUAGUGGAUCCCCCGGCGCCCGGCGGCUCGAGCCCGGGUAAGUGUAAAUAGUCUGCAUGCCGCCGGGCGCCAUGCCUGCAGGUCGACUCUAGAAAACAUG
- binding signal (PUM1 PUF domain R3-GYV): 3.26 log2 enrichment (interaction score)
- binding signal (PUM1 PUF domain R6-MFS): 3 log2 enrichment (interaction score)
- binding signal (PUM1 PUF domain R8-HYR): 2.29 log2 enrichment (interaction score)
- binding signal (PUM1 PUF domain R8-KWV): 5.94 log2 enrichment (interaction score)
- binding signal (PUM1 PUF domain R4-APN): 4.29 log2 enrichment (interaction score)
- binding signal (PUM1 PUF domain R3-ARI): 4.45 log2 enrichment (interaction score)
- binding signal (PUM1 PUF domain R6-TWG): 3.96 log2 enrichment (interaction score)

Sequence: GGCUAGAACUAGUGGAUCCCCCGGCGCCCGGCGGCUCGAGCCCGGGUAAGUGUUAAUAGUCUGCAUGCCGCCGGGCGCCAUGCCUGCAGGUCGACUCUAGAAAACAUG
- binding signal (PUM1 PUF domain R5-RPC): 2.17 log2 enrichment (interaction score)

Sequence: GGCUAGAACUAGUGGAUCCCCCGGCGCCCGGCGGCUCGAGCCCGGGUAAGUGUCAAUAGUCUGCAUGCCGCCGGGCGCCAUGCCUGCAGGUCGACUCUAGAAAACAUG
- binding signal (PUM1 PUF domain R5-RPC): 1.49 log2 enrichment (interaction score)

Sequence: GGCUAGAACUAGUGGAUCCCCCGGCGCCCGGCGGCUCGAGCCCGGGUAAGUGUAAAUUGUCUGCAUGCCGCCGGGCGCCAUGCCUGCAGGUCGACUCUAGAAAACAUG
- binding signal (PUM1 PUF domain R1-KMR): 6.29 log2 enrichment (interaction score)
- binding signal (PUM1 PUF domain R1-QRR): 1.96 log2 enrichment (interaction score)
- binding signal (PUM1 PUF domain R1-RKV): 3.41 log2 enrichment (interaction score)

Sequence: GGCUAGAACUAGUGGAUCCCCCGGCGCCCGGCGGCUCGAGCCCGGGUAAGUGUAUAUAGUCUGCAUGCCGCCGGGCGCCAUGCCUGCAGGUCGACUCUAGAAAACAUG
- binding signal (PUM1 PUF domain R4-WFS): 3.06 log2 enrichment (interaction score)
- binding signal (PUM1 PUF domain R4-GNH): 3.07 log2 enrichment (interaction score)

Sequence: GGCUAGAACUAGUGGAUCCCCCGGCGCCCGGCGGCUCGAGCCCGGGUAAGCGUAAAUAGUCUGCAUGCCGCCGGGCGCCAUGCCUGCAGGUCGACUCUAGAAAACAUG
- binding signal (PUM1 PUF domain R8-KWV): 5.88 log2 enrichment (interaction score)
- binding signal (PUM1 PUF domain R8-RWF): 5.22 log2 enrichment (interaction score)

Sequence: GGCUAGAACUAGUGGAUCCCCCGGCGCCCGGCGGCUCGAGCCCGGGUAAGUGUACAUAGUCUGCAUGCCGCCGGGCGCCAUGCCUGCAGGUCGACUCUAGAAAACAUG
- binding signal (PUM1 PUF domain R4-APN): 1.7 log2 enrichment (interaction score)

Sequence: GGCUAGAACUAGUGGAUCCCCCGGCGCCCGGCGGCUCGAGCCCGGGUAAGUAUAAAUAGUCUGCAUGCCGCCGGGCGCCAUGCCUGCAGGUCGACUCUAGAAAACAUG
- binding signal (PUM1 PUF domain R7-RCK): 2.31 log2 enrichment (interaction score)

Sequence: GGCUAGAACUAGUGGAUCCCCCGGCGCCCGGCGGCUCGAGCCCGGGUAAGUCUAAAUAGUCUGCAUGCCGCCGGGCGCCAUGCCUGCAGGUCGACUCUAGAAAACAUG
- binding signal (PUM1 PUF domain R7-RCK): 4.15 log2 enrichment (interaction score)

Sequence: GGCUAGAACUAGUGGAUCCCCCGGCGCCCGGCGGCUCGAGCCCGGGUAAGUGUAAGUAGUCUGCAUGCCGCCGGGCGCCAUGCCUGCAGGUCGACUCUAGAAAACAUG
- binding signal (PUM1 PUF domain R3-EWV): 2.9 log2 enrichment (interaction score)
- binding signal (PUM1 PUF domain R3-YCG): 4.58 log2 enrichment (interaction score)

Sequence: GGCUAGAACUAGUGGAUCCCCCGGCGCCCGGCGGCUCGAGCCCGGGUAAGUGUAAUUAGUCUGCAUGCCGCCGGGCGCCAUGCCUGCAGGUCGACUCUAGAAAACAUG
- binding signal (PUM1 PUF domain R3-EWV): 2.82 log2 enrichment (interaction score)
- binding signal (PUM1 PUF domain R3-ARI): 2.15 log2 enrichment (interaction score)

Sequence: GGCUAGAACUAGUGGAUCCCCCGGCGCCCGGCGGCUCGAGCCCGGGUAAGUGUAAAUCGUCUGCAUGCCGCCGGGCGCCAUGCCUGCAGGUCGACUCUAGAAAACAUG
- binding signal (PUM1 PUF domain R1-QRR): 5.33 log2 enrichment (interaction score)
- binding signal (PUM1 PUF domain R1-QIR): 3.53 log2 enrichment (interaction score)

Sequence: GGCUAGAACUAGUGGAUCCCCCGGCGCCCGGCGGCUCGAGCCCGGGUAAGUGUAAAUGGUCUGCAUGCCGCCGGGCGCCAUGCCUGCAGGUCGACUCUAGAAAACAUG
- binding signal (PUM1 PUF domain R1-RKV): 0.48 log2 enrichment (interaction score)
